Data published in PubChem BioAssay (NCI).
About 79,000 compounds went through this panel and 15% of them were active in at least one assay; those are over-represented in the sample as a whole. Activity calls are given as the source filed them. Cut-off read from the data, not from the text of the source: active = growth inhibition above about 70%; inactive = the rest.

Assays:
[1] = NCI Yeast Anticancer Drug Screen. Data for the wt1 strain (AID 149);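 note: 0% = growth of vehicle-treated wt1 cultures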; conditions: S. cerevisiae wt1 strain (SPY 50644) growth inhibition, active compounds read high
Summary of the method: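 Compounds are added to wt1 yeast cultures. Growth is then measured. Inhibition is expressed relative to vehicle-treated controls.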

[2] = NCI Yeast Anticancer Drug Screen. Data for the rad50EPP+ strain (AID 151);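 note: 0% = growth of vehicle-treated control cultures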; conditions: S. cerevisiae rad50 mutant strain, active compounds read high
Summary of the method: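 Exposing the rad50EPP+ strain to each compound, growth was compared with vehicle-only cultures to give inhibition.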

[3] = NCI Yeast Anticancer Drug Screen. Data for the mgt1 strain (AID 153); conditions: S. cerevisiae mgt1 mutant growth inhibition, active compounds read high
Summary of the method: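 Genetically defined yeast (mgt1) treated with compound; inhibition of growth expressed against vehicle-treated controls.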

[4] = NCI Yeast Anticancer Drug Screen. Data for the rad50 strain (AID 155);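 note: 0% = growth of vehicle-only cultures of the same strain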; conditions: S. cerevisiae rad50 strain growth inhibition, active compounds read high
Summary of the method: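 Inhibition values express reduced yeast growth in compound-treated cultures relative to vehicle-treated controls.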

[5] = NCI Yeast Anticancer Drug Screen. Data for the mec2-1 strain (AID 157); conditions: S. cerevisiae mec2-1 strain, active compounds read high
Summary of the method: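 Readout is yeast growth inhibition, normalised to vehicle-treated controls, in the mec2-1 strain exposed to compound.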

[6] = NCI Yeast Anticancer Drug Screen. Data for the rad14 strain (AID 159);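 note: 0% = growth of vehicle-treated control cultures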; conditions: S. cerevisiae rad14 strain growth inhibition, active compounds read high
Summary of the method: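 A mutant yeast strain defective in DNA damage repair is treated with compound; inhibition of its growth is scored against untreated, vehicle-exposed cultures.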

[7] = NCI Yeast Anticancer Drug Screen. Data for the sgs1 mgt1 strain (AID 161);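 note: 0% = growth of cultures given vehicle only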; conditions: S. cerevisiae sgs1 mgt1 strain, active compounds read high
Summary of the method: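 This yeast growth screen uses a strain with defined DNA-repair lesions; compound-treated growth is compared with vehicle-treated growth.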

[8] = NCI Yeast Anticancer Drug Screen. Data for the CLN2oe strain (AID 163);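 note: 0% = growth of vehicle-only control cultures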; conditions: S. cerevisiae CLN2oe strain, active compounds read high
Summary of the method: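 Values reflect how much compound exposure reduced yeast growth, referenced to vehicle-exposed cells. Assay organism is a strain with a defined genetic change affecting cell-cycle control.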

[9] = NCI Yeast Anticancer Drug Screen. Data for the cln2 rad14 strain (AID 165);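 note: 0% = growth equal to vehicle treated cultures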; conditions: S. cerevisiae cln2 rad14 strain, active compounds read high
Summary of the method: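 Relative to vehicle controls, growth inhibition of compound-treated cln2 rad14 yeast was recorded.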

[10] = NCI Yeast Anticancer Drug Screen. Data for the bub3 strain (AID 167); conditions: S. cerevisiae bub3 mutant strain, active compounds read high
Summary of the method: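 Steps: expose the mutant yeast strain to compound; grow alongside vehicle-treated cultures; measure growth; express inhibition against the vehicle cultures.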

[11] = NCI Yeast Anticancer Drug Screen. Data for the wt2 strain (AID 169);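 note: 0% = growth of vehicle-treated yeast cultures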; conditions: S. cerevisiae wt2 strain growth inhibition, active compounds read high
Summary of the method: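 Values express reduction in yeast growth under compound treatment, referenced to vehicle-treated cells.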

[12] = NCI Yeast Anticancer Drug Screen. Data for the mlh1 strain (AID 171);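 note: 0% = growth of vehicle-treated control cultures of the same strain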; conditions: S. cerevisiae mlh1 strain growth inhibition, active compounds read high
Summary of the method: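 Steps: expose the defined-mutant yeast strain to compound; expose a parallel culture to vehicle; measure growth; express compound effect as inhibition relative to the vehicle culture.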

[13] = NCI Yeast Anticancer Drug Screen. Data for the sgs1 strain (AID 173);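 note: 0% = growth of vehicle-only control cultures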; conditions: S. cerevisiae sgs1 mutant, active compounds read high
Summary of the method: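 Treat defined-mutant yeast with compound; measure growth; calculate inhibition relative to vehicle-treated cells.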

[14] = NCI Yeast Anticancer Drug Screen. Data for the mlh1 rad18 strain (AID 175); conditions: S. cerevisiae mlh1 rad18 strain growth inhibition, active compounds read high
Summary of the method: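 Test agents were incubated with a yeast strain of defined genotype (DNA damage repair defect). Inhibition of growth was derived by comparison with vehicle-exposed cultures.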

[15] = NCI Yeast Anticancer Drug Screen. Data for the rad18 strain (AID 177); conditions: S. cerevisiae rad18 mutant growth inhibition, active compounds read high
Summary of the method: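 A genetically defined yeast mutant impaired in DNA damage repair was treated with test compounds, then its growth was measured against cultures receiving vehicle alone.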

[16] = at 5.0 µM (retest, dose inferred, filed as 0.5)
[17] = at 50.0 µM (retest, dose inferred, filed as 5.0)

Measured: growth inhibition

Cc1ccc(N(C=O)c2c([N+](=O)[O-])cc([N+](=O)[O-])c3c2=[N+]([O-])CN=3)cc1
inactive: [1]; at 1.2 µM 3% | [1]; at 3.7 µM 23% | [1]; at 11.0 µM 20% | [2]; at 1.2 µM 35% | [2]; at 3.7 µM 51% | [3]; at 1.2 µM 10% | [3]; at 3.7 µM -1% | [3]; at 11.0 µM 52% | [4]; at 1.2 µM 9% | [4]; at 3.7 µM 18% | [4]; [16] 13% | [4]; at 11.0 µM 25% | [5]; at 1.2 µM 8% | [5]; at 3.7 µM 19% | [5]; [16] 6% | [5]; at 11.0 µM 32% | [5]; at 50.0 µM 27.6% | [6]; at 1.2 µM -15% | [6]; at 3.7 µM 1% | [6]; at 11.0 µM 30% | [7]; [16] 12% | [7]; at 50.0 µM 58.8% | [8]; at 1.2 µM -3% | [8]; at 3.7 µM 8% | [8]; at 11.0 µM 34% | [9]; [16] 28% | [9]; at 50.0 µM 31.6% | [10]; at 1.2 µM -1% | [10]; at 3.7 µM 5% | [10]; [16] 38% | [10]; at 11.0 µM 19% | [10]; at 50.0 µM 11% | [11]; at 1.2 µM 9% | [11]; at 3.7 µM 17% | [11]; at 11.0 µM 46% | [12]; at 1.2 µM -1% | [12]; at 3.7 µM 6% | [12]; at 11.0 µM 48% | [13]; at 1.2 µM 16% | [13]; at 3.7 µM 21% | [13]; at 11.0 µM 51% | [14]; [16] 12% | [14]; at 50.0 µM 41.3% | [15]; at 1.2 µM 0% | [15]; at 3.7 µM 14% | [15]; at 11.0 µM 47%
active: [1]; at 33.0 µM 89% | [1]; at 100.0 µM 98% | [2]; at 11.0 µM 84% | [2]; at 33.0 µM 95% | [2]; at 100.0 µM 97% | [3]; at 33.0 µM 96% | [3]; at 100.0 µM 98% | [4]; at 33.0 µM 92% | [4]; [17] 83% | [4]; at 50.0 µM 71.5% | [4]; at 100.0 µM 98% | [5]; at 33.0 µM 95% | [5]; [17] 91% | [5]; at 100.0 µM 98% | [6]; at 33.0 µM 94% | [6]; at 100.0 µM 97% | [7]; [17] 84% | [8]; at 33.0 µM 95% | [8]; at 100.0 µM 98% | [9]; [17] 81% | [10]; at 33.0 µM 72% | [10]; [17] 98% | [10]; at 100.0 µM 97% | [11]; at 33.0 µM 90% | [11]; at 100.0 µM 98% | [12]; at 33.0 µM 94% | [12]; at 100.0 µM 98% | [13]; at 33.0 µM 89% | [13]; at 100.0 µM 98% | [14]; [17] 98% | [15]; at 33.0 µM 91% | [15]; at 100.0 µM 98%

CCN(CC)c1cccc(Nc2nc3ccccc3s2)c1
active: [10]; [17] 83% | [10]; at 50.0 µM 89.8%
inactive: [1]; at 1.2 µM 8% | [1]; at 3.7 µM 10% | [1]; at 11.0 µM 6% | [1]; at 33.0 µM 7% | [1]; at 100.0 µM 5% | [2]; at 1.2 µM -9% | [2]; at 3.7 µM 0% | [2]; at 11.0 µM -2% | [2]; at 33.0 µM 1% | [2]; at 100.0 µM 19% | [3]; at 1.2 µM 6% | [3]; at 3.7 µM 6% | [3]; at 11.0 µM 5% | [3]; at 33.0 µM 7% | [3]; at 100.0 µM 7% | [4]; at 1.2 µM 8% | [4]; at 3.7 µM 9% | [4]; [16] -4% | [4]; at 11.0 µM 5% | [4]; at 33.0 µM 7% | [4]; [17] 2% | [4]; at 50.0 µM 1.6% | [4]; at 100.0 µM 7% | [5]; at 1.2 µM 13% | [5]; at 3.7 µM 14% | [5]; [16] -5% | [5]; at 11.0 µM 15% | [5]; at 33.0 µM 16% | [5]; [17] 1% | [5]; at 50.0 µM 7.7% | [5]; at 100.0 µM 8% | [6]; at 1.2 µM 7% | [6]; at 3.7 µM 7% | [6]; at 11.0 µM 7% | [6]; at 33.0 µM 7% | [6]; at 100.0 µM 7% | [7]; [16] 3% | [7]; [17] 21% | [7]; at 50.0 µM 17.4% | [8]; at 1.2 µM -3% | [8]; at 3.7 µM 1% | [8]; at 11.0 µM -1% | [8]; at 33.0 µM -4% | [8]; at 100.0 µM -10% | [9]; [16] -9% | [9]; [17] -1% | [9]; at 50.0 µM -7.1% | [10]; at 1.2 µM 0% | [10]; at 3.7 µM -1% | [10]; [16] 32% | [10]; at 11.0 µM 5% | [10]; at 33.0 µM 14% | [10]; at 100.0 µM 30% | [11]; at 1.2 µM -1% | [11]; at 3.7 µM -1% | [11]; at 11.0 µM -1% | [11]; at 33.0 µM -2% | [11]; at 100.0 µM -3% | [12]; at 1.2 µM 10% | [12]; at 3.7 µM 9% | [12]; at 11.0 µM 10% | [12]; at 33.0 µM 9% | [12]; at 100.0 µM 8% | [13]; at 1.2 µM 8% | [13]; at 3.7 µM 7% | [13]; at 11.0 µM 7% | [13]; at 33.0 µM 7% | [13]; at 100.0 µM 5% | [14]; [16] 4% | [14]; [17] 20% | [14]; at 50.0 µM 25.1% | [15]; at 1.2 µM 7% | [15]; at 3.7 µM 7% | [15]; at 11.0 µM 6% | [15]; at 33.0 µM 3% | [15]; at 100.0 µM 1%
